Bioassay records: PubChem BioAssay, several laboratories
TWEAK Fn14 block – inhibitors of TWEAK-Fn14 interaction signaling | AID 1159606 | 360,000 compounds, 2% hits | inhibition, % at 10 µM | TWEAK-stimulated Fn14 reporter cells, luciferase luminescence, 8 h; in the data active means inhibition above about 50%
TROY signal inh – inhibitors of TROY-dependent NF-kB signaling | Q293 LMP1-TROYcd NF-kB luciferase reporter, 4 h | inhibition, % at 10 µM | 360,000 compounds, 0.98% hits;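 active means compounds whose plate-normalised and pattern-corrected inhibition of the luciferase reporter signal at the single screening dose is 50% or more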
HSF-1 act – increases HSF-1 driven luciferase reporter signal. AID 504408. activation, % at 9 µM. 300,000 compounds, 1.7% hits. NIH3T3-HGL HSF-1 luciferase reporter, MG132, 8 h; 100% = twice DMSO control signal;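 active means mean replicate activation of at least 50% with a set share of replicates each reaching 50%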;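 further: 0% = median of the neutral control wells and 100% = twice that signal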
HSF1 inhib – HSF1 inhibition; NIH3T3-HGL HSE-luciferase, MG132-induced, luminescence 8 h; hits give low values; activity change, negative = inhibition, % at 7.5 µM (by protocol); 300,000 compounds, 0.77% hits; AID 2098;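 active means more than half of replicate wells show activity change below -50%, luminescence cut by over half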;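 further: luciferase reports HSF-1 transcriptional activity via heat shock element; 0% = median of DMSO wells and -100% = zero luminescence signal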
EBV LMP1 NFkB – inhibitors of Epstein-Barr LMP1-induced NF-kappaB reporter. LMP1-induced NF-kappaB luciferase reporter cells, luminescence. inhibition, % at 12.5 µM. 350,000 compounds, 0.69% hits. AID 504558; in the data active means inhibition above about 41%;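 further: 0% = neutral control wells and 100% = reference inhibitor control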
HSP90 inh – HSP90 refolding inhibition in rabbit reticulocyte lysate; luciferase refolding luminescence, 3 h; 290,000 compounds, 0.91% hits; AID 1789; inhibition, % at 5.6 µM;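 active means inhibition above the screen-wide mean plus 3 SD, computed separately per campaign, cut at about 16% in these data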;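 further: 0% = DMSO wells and 100% = 60 µM geldanamycin wells; inhibitors lower the luminescence because luciferase stays unfolded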
Active calls of the source: *. An excerpt weighted towards active compounds, which were near 4.7% of everything screened.

How did N#Cc1ccc(S(=O)(=O)N2CCCCC2c2cc(C(=O)N3CCOCC3)no2)cc1 (stereo not given) do in these assays?
TWEAK Fn14 block: -3; TROY signal inh: -10

Results for CCN(CC)c1ccc(NC2=C(Cl)C(=O)c3ccccc3C2=O)cc1 ?
TWEAK Fn14 block: 57*; TROY signal inh: -6; EBV LMP1 NFkB: 80*; HSP90 inh: -1

How did Cc1ccc2oc(C(=O)N3CCC(O)(c4cccc(C(F)(F)F)c4)CC3)c(C)c2c1 do in these assays?
TWEAK Fn14 block: -40; TROY signal inh: -22; HSF-1 act: 75*; HSF1 inhib: 41; EBV LMP1 NFkB: -1; HSP90 inh: 1

How did CCN(CC)CCNC(=O)C1c2cc(OC)c(OC)cc2C(=O)N2CCc3ccccc3C12 (stereo not given) do in these assays?
TWEAK Fn14 block: 7; TROY signal inh: 4; EBV LMP1 NFkB: -5; HSP90 inh: 2

How did COC(=O)CNC(=O)Cn1ccc2ccccc2c1=O do in these assays?
TWEAK Fn14 block: -1; TROY signal inh: -4; HSF-1 act: -39; HSF1 inhib: -26; EBV LMP1 NFkB: -4; HSP90 inh: -1

Results for CCN(Cc1ccccc1)C(=S)NC(=O)c1ccccc1Br ?
TWEAK Fn14 block: 3; TROY signal inh: 0; HSF-1 act: -1; HSF1 inhib: 1; EBV LMP1 NFkB: -1; HSP90 inh: 0

Results for COc1ccc(Cn2c(=O)[nH]c3cc(C(=O)N4CCN(c5ccccc5OC)CC4)ccc3c2=O)cc1 ?
TWEAK Fn14 block: 53*; TROY signal inh: 31; HSF-1 act: 6; HSF1 inhib: 10; EBV LMP1 NFkB: 2; HSP90 inh: -3

What do the screens show for `Clc1ccc(C2=Nn3c(nnc3-c3n[nH]c4c3CCC4)SC2)cc1`?
TWEAK Fn14 block: 55*; TROY signal inh: 18; HSF-1 act: -3; HSF1 inhib: 2; EBV LMP1 NFkB: 14; HSP90 inh: -1

How did CCOc1ccccc1CNC(=O)C1CCN(C(=O)c2sccc2-n2cccc2)CC1 do in these assays?
TWEAK Fn14 block: 64*; TROY signal inh: 26; HSF-1 act: 10; HSF1 inhib: 2; EBV LMP1 NFkB: -5; HSP90 inh: -2

How did N#CCSc1ccccc1NC(=O)COC(=O)C1CCN(C(=O)c2ccc(Cl)cc2)CC1 do in these assays?
TWEAK Fn14 block: -14; TROY signal inh: -3; EBV LMP1 NFkB: 4

How did COc1ccccc1C(=O)NNC(=O)c1ccc(O)cc1 do in these assays?
TWEAK Fn14 block: 6; TROY signal inh: -19; EBV LMP1 NFkB: -7

Results for COc1ccccc1CNC(=O)Nc1nc(C(N)CCc2ccccc2)cs1 (stereo not given) ?
TWEAK Fn14 block: 3; TROY signal inh: 21

Results for CCn1c(=O)n(CCc2ccccc2)c(=O)c2c3c(sc21)CCCC3 ?
TWEAK Fn14 block: 14; TROY signal inh: 22; HSF-1 act: -9; HSF1 inhib: -3; EBV LMP1 NFkB: -4; HSP90 inh: 1

Results for COc1ccc(NC(=O)c2ccc3c(=O)n(-c4ccc(OC)cc4OC)c(=S)[nH]c3c2)cc1 ?
TWEAK Fn14 block: 26; TROY signal inh: 10; HSF-1 act: -4; HSF1 inhib: -6; EBV LMP1 NFkB: 8; HSP90 inh: -1

Results for O=C(Nc1ccccc1[N+](=O)[O-])c1cccc(N2C(=O)CCC2=O)c1 ?
TWEAK Fn14 block: 14; TROY signal inh: 2; HSF-1 act: 54*; HSF1 inhib: 18; EBV LMP1 NFkB: -6; HSP90 inh: 3

Results for C[C@H](O)[C@@H]1C(=O)N2CCc3ccc(N4CCN(C)CC4)cc3[C@@H]2C[C@@H]1N(C)C(=O)c1cccnc1 ?
TWEAK Fn14 block: -3; TROY signal inh: 12; EBV LMP1 NFkB: -7

What do the screens show for `COc1cc(C(O)c2nc(-c3cccc(C(F)(F)F)c3)cs2)ccc1F` (stereo not given)?
TWEAK Fn14 block: -11; TROY signal inh: 7

Results for CCN(CCNC(=O)CCCn1nc(C)n2c(cc3sccc32)c1=O)c1ccccc1 ?
TWEAK Fn14 block: -30; TROY signal inh: -12; HSF-1 act: 74*; HSF1 inhib: 49; EBV LMP1 NFkB: -47; HSP90 inh: 2

What do the screens show for `Cc1nc(Oc2ccc(S(=O)(=O)N3CCOCC3)cc2Cl)c2c3c(sc2n1)CCCC3`?
TWEAK Fn14 block: 60*; TROY signal inh: 29; HSF-1 act: 2; HSF1 inhib: -9; EBV LMP1 NFkB: 9; HSP90 inh: -6

Results for CC(/C=C/c1ccco1)=N\NC(=O)COc1ccc(C)c(C)c1 ?
TWEAK Fn14 block: -2; TROY signal inh: 8; HSF-1 act: 78*; HSF1 inhib: 67; EBV LMP1 NFkB: -11; HSP90 inh: 1

What do the screens show for `O=C(CCCN1C(=O)/C(=C/c2ccccc2Cl)SC1=S)N1CCCC1`?
TWEAK Fn14 block: 58*; TROY signal inh: 11; HSF-1 act: -24; HSF1 inhib: -15; EBV LMP1 NFkB: 7; HSP90 inh: 9

Results for COc1cccc(CNc2nc3cc(-c4ccccc4CO)sc3c(=O)n2C)c1 ?
TWEAK Fn14 block: 15; TROY signal inh: 10

What do the screens show for `COc1ccccc1Cn1c(=S)[nH]c2cc(C(=O)N3CCN(c4ccccc4OC)CC3)ccc2c1=O`?
TWEAK Fn14 block: -3; TROY signal inh: 1; HSF-1 act: 1; HSF1 inhib: -4; EBV LMP1 NFkB: -2; HSP90 inh: -1

Results for COc1cccc(CCOC(=O)c2c(-c3ccsc3)oc3c2C(OC(C)=O)CCC3)c1 (stereo not given) ?
TWEAK Fn14 block: -12; TROY signal inh: 4

What do the screens show for `CCN1CC2([N+](=O)[O-])CC=C(OC)C([N+](=O)[O-])(C1)C2` (stereo not given)?
TWEAK Fn14 block: 73*; TROY signal inh: -18; HSF-1 act: 15; HSF1 inhib: 0; EBV LMP1 NFkB: -4; HSP90 inh: 2

How did COc1cccc(C#Cc2cnc3c(c2)C(=O)N([C@@H](C)CO)C[C@H](C)[C@H](CN(C)C(=O)C2CCC2)O3)c1 do in these assays?
TWEAK Fn14 block: 1; TROY signal inh: 16; EBV LMP1 NFkB: 10

Results for CCOC(=O)c1nn(-c2c(C)n(C)n(-c3ccccc3)c2=O)cc1O ?
TWEAK Fn14 block: 61*; HSF-1 act: -12; HSF1 inhib: 6; EBV LMP1 NFkB: 4; HSP90 inh: 1

What do the screens show for `COc1ccc(/C=C(\C#N)c2nc3ccccc3[nH]2)cc1O`?
TWEAK Fn14 block: -11; TROY signal inh: -16; HSF-1 act: 85*; HSF1 inhib: 60; EBV LMP1 NFkB: -23; HSP90 inh: -3

What do the screens show for `CN(c1ccccc1)c1ncccn1`?
TWEAK Fn14 block: 0; TROY signal inh: 8; HSF-1 act: -91; HSF1 inhib: -89*
